CYP2C9 inh: inhibitors of human CYP2C9 | inhibition, % at 5 µM | CYP2C9 Supersomes, luciferin-H conversion, luminescence | actives 20% (n = 96,000) | AID 777;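 active = blocking of liver enzyme CYP2C9 beyond about 50% at 5 µM, limit read from the data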
Target sequence (P11712 whole entry, looked up): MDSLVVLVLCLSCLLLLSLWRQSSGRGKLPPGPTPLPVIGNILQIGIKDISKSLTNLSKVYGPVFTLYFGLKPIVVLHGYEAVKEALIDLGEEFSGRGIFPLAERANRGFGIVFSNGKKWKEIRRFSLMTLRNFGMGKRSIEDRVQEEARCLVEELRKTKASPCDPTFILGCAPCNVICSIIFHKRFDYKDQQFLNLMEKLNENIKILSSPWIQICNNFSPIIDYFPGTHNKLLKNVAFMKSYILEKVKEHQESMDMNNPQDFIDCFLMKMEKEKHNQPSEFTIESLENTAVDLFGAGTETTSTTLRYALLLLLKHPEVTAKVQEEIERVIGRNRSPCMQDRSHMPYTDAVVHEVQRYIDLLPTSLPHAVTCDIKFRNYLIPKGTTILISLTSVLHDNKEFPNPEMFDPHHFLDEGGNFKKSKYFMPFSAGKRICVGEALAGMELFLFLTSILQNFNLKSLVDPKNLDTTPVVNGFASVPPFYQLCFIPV
CYP2C19 act: cytochrome P450 2C19 (human) activation | activation factor at 5 µM | AID 1025 | 96,000 tested, under 10 active | P33261 | recombinant CYP2C19, luciferin-H EGE luminescence; hits give high values; 0 = fully inhibited enzyme, 1 = untreated enzyme;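 active = activation factor of at least 2 at 5 µM in the primary screen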;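 note: 0 = wells with 2.5 mM tranylcypromine and 1 = vehicle-only wells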
CYP2C9 act: activators of human CYP2C9; recombinant CYP2C9, luciferin-H conversion, luminescence; hits give high values; factor 1 = untreated enzyme, 0 = blocked; activation factor at 5 µM; actives 1.4% (n = 96,000); AID 1024;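 active = activation factor of 2 or more for CYP2C9 at a 5 µM dose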;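 note: 0 = sulfaphenazole-blocked wells and 1 = vehicle-only wells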
CYP2C19 inhib: human CYP2C19 inhibition; actives 21% (n = 96,000); CYP2C19 Supersomes, luciferin-H EGE luminescence, 30 min; inhibition, % at 5 µM;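 active = CYP2C19 inhibition above a set limit at 5 µM in the primary screen, cut at about 50% in these data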;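 note: plate controls were negative control wells for no effect and 2.5 mM tranylcypromine positive control for full effect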
Active calls of the source: *. Most compounds without a hit are left out; they make up all but 31% or so of the library.

SMILES | CYP2C9 inh | CYP2C19 act | CYP2C9 act | CYP2C19 inhib
COc1ccc(NC(=S)NC(NC(=O)c2ccccc2Cl)C(Cl)(Cl)Cl)c([N+](=O)[O-])c1 (configuration not stated) | 74* | 0.8 | 0.3 | 24
COc1ccc(C(=O)Oc2ccc(C(C)=O)cc2)c(OC)c1 | 3 | 0.4 | 1 | 59*
CC1=C(C(=O)OC(C)C)C(c2coc3ccccc3c2=O)C2=C(CCCC2=O)N1 (configuration not stated) | 62* | 0.5 | 0.4 | 46
O=C(CC1CCCCC1)N1CCCC(c2nc(-c3ccc(S(=O)(=O)N4CCCC4)cc3)no2)C1 (configuration not stated) | 60* | 0.7 | 0.4 | 30
CCC(C)(C(=O)NC1CCCC1)N(C(=O)CC1NC(=O)NC1=O)c1ccc(C)cc1 (configuration not stated) | -7 | 1 | 1.1 | 4
CC(=O)c1cccc(N(CC(=O)Nc2ccc(F)cc2F)S(C)(=O)=O)c1 | 11 | 0.2 | 0.9 | 76*
CCc1ccc(Nc2oc(C)cc(=O)c2C(C)=O)cc1 | 12 | 1 | 0.9 | 3
Cc1ccccc1OCCCCCn1ccnc1 | 100* | 0 | 0 | 100*
CN=CC1=C(O)CC(C)(C)CC1=O | 19 | 1 | 0.8 | 2
Cc1noc(/C=C/N(C)C)c1S(=O)(=O)N1CCCC(C(=O)Nc2ccc3c(c2)OCO3)C1 (configuration not stated) | 67* | 0.5 | 0.3 | 48
COc1cccc(C(=O)Nc2ccc(NC(=O)C(C)(C)C)cn2)c1 | -13 | 1 | 1.1 | -3
CCOC(=O)c1cc(-c2ccccc2)sc1NC(=O)CN1C(=O)NC(CC)(c2ccccc2)C1=O (configuration not stated) | 89* | 0.7 | 0.1 | 30
CC(C)C(=O)NC(Nc1ccccc1F)C(Cl)(Cl)Cl (configuration not stated) | 59* | 0.5 | 0.4 | 54*
O=S(=O)(Nc1nccs1)c1ccc(NS(=O)(=O)c2cccs2)cc1 | 90* | 1.1 | 0.1 | -11
Cc1ccc(C)c(OCCOCCN2CC(C)OC(C)C2)c1C (configuration not stated) | 0 | 0.7 | 1 | 34
C=CCn1c(=O)c2c(C)c(C)sc2n2c(Nc3ccccc3)nnc12 | 28 | 0.9 | 0.7 | 11
COc1ccc(-c2cc(C(F)(F)F)nc(SCc3cccc(C(=O)O)c3)n2)cc1 | 14 | 1 | 0.9 | -3
O=C(OCc1cccs1)c1ccccc1NS(=O)(=O)c1ccc2c(c1)OCCO2 | 24 | 0.4 | 0.8 | 60*
c1ccc(Cc2nnc(-c3ccccc3)o2)cc1 | 2 | 0.5 | 1 | 52*
Nc1ccc(Nc2nc(-c3ccncc3)cs2)cc1 | 62* | 0.4 | 0.4 | 61*
O=C1c2ccccc2-c2nnc(-c3ccccc3)cc21 | 21 | 0.7 | 0.8 | 25
CN1CCN(C(=O)CN(c2cccc(Cl)c2)S(=O)(=O)c2ccccc2)CC1 | 31 | 0.9 | 0.7 | 7
COC(=O)c1cccc(NS(=O)(=O)c2ccc(OC)c(OC)c2)c1C | 43 | 0.8 | 0.6 | 19
COc1ccc2cc(CCNC(=O)c3ccc4c(c3)OCO4)c(=O)[nH]c2c1 | 82* | 0.6 | 0.2 | 37
O=C(c1ccccc1)N1CCc2ccccc21 | -22 | 0.8 | 1.2 | 20
SMILES | CYP2C9 inh | CYP2C19 act | CYP2C9 act | CYP2C19 inhib
COc1ccc(C/C(O)=C(\C#N)c2nc3ccccc3[nH]2)cc1OC | 50* | 1 | 0.5 | -3
O=C(O)CN=C(NS(=O)(=O)c1ccccc1)c1ccccc1 | 7 | 0.9 | 0.9 | 12
COc1ccc(-c2nn(-c3ccccc3)cc2/C=N/n2cnnc2)cc1OC | 46 | 0.2 | 0.5 | 80*
CCCCn1c(=O)[nH]c(=O)c2c1nc(-c1ccc(C#N)cc1)n2C1CCCC1 | 62* | 0.7 | 0.4 | 25
COc1cccc(C(=O)NCc2n[nH]c(=S)n2-c2cccc(C)c2)c1 | 8 | 0.5 | 0.9 | 46
CCCN(C(=O)Cn1ncc2c(=O)oc3ccccc3c21)c1cccc(C)c1 | 60* | 0.6 | 0.4 | 36
O=C(Nc1ccc(Cl)cc1Cl)c1n[nH]c(Cn2cncn2)n1 | 51* | 0.5 | 0.5 | 53*
N#Cc1nc(Cc2cccc3ccccc23)oc1NCCN1CCCCC1 | -5 | 1 | 1 | -4
O=C(c1ccc(Cl)c(F)c1F)N1CCCC1 | -1 | 0.9 | 1 | 14
N#Cc1c(-c2ccccc2)nc2n(-c3ccccc3)nc(C(=O)Nc3ccccc3)n2c1=O | 41 | 0.8 | 0.6 | 20
COc1ccc2c(c1)-c1c(ssc1=S)C(C)(C)N2C(=O)CSC1=NCCS1 | 73* | 0.3 | 0.3 | 72*

Assay outcomes: PubChem BioAssay, Sanford-Burnham Center for Chemical Genomics
